# Laboratory results published in paper PMC7862700, “An all-to-all approach to the identification of sequence-specific readers for epigenetic DNA modifications on cytosine”.
# Columns and labels:
# Test in all cases: DAPPL (digital affinity profiling via proximity ligation, sequencing); 10 mM Tris-HCl pH 7.5, 50 mM NaCl, 1 mM DTT, 4% glycerol, room temperature, 30 min; GST-TFs on glutathione beads, 16-mer random dsDNA library, 0.1% formaldehyde crosslink after washing; high values mean tight binding
# FEV = target: T1, FEV (Homo sapiens, UniProt Q99581 1-238); details: protein: recombinant; tags: N-terminal GST; dsDNA, one strand shown
# T1 sequence: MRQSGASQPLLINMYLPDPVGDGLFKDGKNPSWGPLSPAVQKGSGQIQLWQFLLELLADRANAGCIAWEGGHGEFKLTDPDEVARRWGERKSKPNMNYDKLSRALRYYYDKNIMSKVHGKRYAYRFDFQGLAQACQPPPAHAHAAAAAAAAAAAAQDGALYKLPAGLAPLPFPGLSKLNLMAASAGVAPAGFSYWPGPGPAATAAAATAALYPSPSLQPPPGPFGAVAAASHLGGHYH
# Summary of the method: (§1)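 In yeast, human transcription factors were expressed with a GST fusion, then pulled down on glutathione beads and given DNA barcodes. Pooled with a tag-only sample, they were exposed to 200 nmole of a 16-mer random double-stranded DNA library (Tris/NaCl/DTT/glycerol buffer, room temperature, 30 min), washed, crosslinked with 0.1% formaldehyde, proximity-ligated using BsaI/T4 ligase for 1 h at 37 °C, PCR-amplified and read on an Illumina NextSeq500. Each hexamer's frequency of reads for a factor, divided by the matching frequency for the tag-only sample, gives the binding signal.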
# ETV5 = ETV5 (Homo sapiens, UniProt P41161 1-510); details: protein: recombinant; tags: N-terminal GST; dsDNA, one strand shown
# Chain of ETV5 (P41161 whole entry): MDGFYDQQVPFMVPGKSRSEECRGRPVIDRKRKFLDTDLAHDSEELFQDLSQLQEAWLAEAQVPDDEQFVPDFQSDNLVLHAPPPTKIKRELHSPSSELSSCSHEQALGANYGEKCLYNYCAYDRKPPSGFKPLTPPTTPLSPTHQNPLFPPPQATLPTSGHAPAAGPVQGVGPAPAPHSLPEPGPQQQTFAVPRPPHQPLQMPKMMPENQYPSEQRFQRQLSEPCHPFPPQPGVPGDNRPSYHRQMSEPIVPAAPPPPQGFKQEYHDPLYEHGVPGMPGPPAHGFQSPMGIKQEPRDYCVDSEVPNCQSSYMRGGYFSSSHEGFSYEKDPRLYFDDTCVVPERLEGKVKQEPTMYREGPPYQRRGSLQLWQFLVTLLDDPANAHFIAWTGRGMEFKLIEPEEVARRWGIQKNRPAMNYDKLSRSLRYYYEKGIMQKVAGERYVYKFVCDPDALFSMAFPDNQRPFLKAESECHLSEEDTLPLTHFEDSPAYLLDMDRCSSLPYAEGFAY
# Summary of the method: as §1
# HSF1 = HSF1 (Homo sapiens, UniProt Q00613 1-529); details: protein: recombinant; tags: N-terminal GST; chain copies: 3; dsDNA, one strand shown
# Chain of HSF1 (Q00613 whole entry): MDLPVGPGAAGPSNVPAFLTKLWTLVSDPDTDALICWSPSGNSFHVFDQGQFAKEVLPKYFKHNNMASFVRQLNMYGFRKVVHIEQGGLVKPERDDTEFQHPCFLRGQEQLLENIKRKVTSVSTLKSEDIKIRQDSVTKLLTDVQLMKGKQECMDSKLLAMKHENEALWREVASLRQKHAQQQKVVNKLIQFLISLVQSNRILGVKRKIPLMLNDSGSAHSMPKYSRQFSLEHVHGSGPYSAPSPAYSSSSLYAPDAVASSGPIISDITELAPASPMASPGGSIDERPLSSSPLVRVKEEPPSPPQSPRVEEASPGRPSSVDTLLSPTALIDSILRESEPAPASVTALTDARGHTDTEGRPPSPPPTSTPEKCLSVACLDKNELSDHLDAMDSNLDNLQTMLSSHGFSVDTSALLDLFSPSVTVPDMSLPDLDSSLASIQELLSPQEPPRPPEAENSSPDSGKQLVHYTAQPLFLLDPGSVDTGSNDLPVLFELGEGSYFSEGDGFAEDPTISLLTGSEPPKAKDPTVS
# Summary of the method: as §1
# SPIC = target: T2, SPIC (Homo sapiens, UniProt Q8N5J4 1-248); details: protein: recombinant; tags: N-terminal GST; dsDNA, one strand shown
# T2 sequence: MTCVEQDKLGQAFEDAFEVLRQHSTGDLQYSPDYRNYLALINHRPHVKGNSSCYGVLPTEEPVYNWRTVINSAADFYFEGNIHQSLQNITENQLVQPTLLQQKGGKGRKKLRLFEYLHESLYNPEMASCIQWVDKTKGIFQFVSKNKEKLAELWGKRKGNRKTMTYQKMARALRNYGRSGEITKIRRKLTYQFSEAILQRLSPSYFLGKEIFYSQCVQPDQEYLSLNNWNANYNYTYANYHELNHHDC
# Summary of the method: as §1
# ELF4 = ELF4 (Homo sapiens, UniProt Q99607 1-663); details: protein: recombinant; tags: N-terminal GST; dsDNA, one strand shown
# Chain of ELF4 (Q99607 whole entry): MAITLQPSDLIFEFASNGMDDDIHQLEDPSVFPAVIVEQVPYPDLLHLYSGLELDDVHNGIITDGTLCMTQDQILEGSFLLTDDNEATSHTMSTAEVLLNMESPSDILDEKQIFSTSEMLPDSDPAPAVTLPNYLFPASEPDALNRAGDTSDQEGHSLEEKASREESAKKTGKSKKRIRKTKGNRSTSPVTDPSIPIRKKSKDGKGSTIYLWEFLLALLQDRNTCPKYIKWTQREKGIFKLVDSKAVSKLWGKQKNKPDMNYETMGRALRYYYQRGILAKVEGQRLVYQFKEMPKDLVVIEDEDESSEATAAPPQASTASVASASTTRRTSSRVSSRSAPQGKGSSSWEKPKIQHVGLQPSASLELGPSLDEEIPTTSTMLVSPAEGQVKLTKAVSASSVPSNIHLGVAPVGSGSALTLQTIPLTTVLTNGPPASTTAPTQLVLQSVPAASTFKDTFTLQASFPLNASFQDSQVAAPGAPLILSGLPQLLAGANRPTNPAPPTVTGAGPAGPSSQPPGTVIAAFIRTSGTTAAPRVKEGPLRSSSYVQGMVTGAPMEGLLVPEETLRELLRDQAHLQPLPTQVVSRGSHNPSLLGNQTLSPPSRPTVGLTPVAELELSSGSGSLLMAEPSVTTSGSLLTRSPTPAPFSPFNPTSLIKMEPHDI
# Summary of the method: as §1
# ELK4 = target: T3, ELK4 (Homo sapiens, UniProt P28324-2 1-405); details: protein: recombinant; tags: N-terminal GST; dsDNA, one strand shown
# T3 sequence: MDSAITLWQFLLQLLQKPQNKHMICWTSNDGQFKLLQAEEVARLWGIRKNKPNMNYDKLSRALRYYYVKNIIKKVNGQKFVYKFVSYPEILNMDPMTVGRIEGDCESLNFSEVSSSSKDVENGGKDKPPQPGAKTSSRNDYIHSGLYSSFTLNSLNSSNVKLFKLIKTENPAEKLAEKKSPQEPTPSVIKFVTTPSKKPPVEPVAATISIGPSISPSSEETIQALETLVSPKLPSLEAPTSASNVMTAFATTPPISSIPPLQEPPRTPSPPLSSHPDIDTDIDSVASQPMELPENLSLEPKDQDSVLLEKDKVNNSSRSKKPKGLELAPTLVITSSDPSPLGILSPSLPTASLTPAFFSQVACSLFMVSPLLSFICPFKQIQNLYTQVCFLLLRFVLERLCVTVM
# Summary of the method: as §1
# ETV2 = target: T4, ETV2 (Homo sapiens, UniProt O00321 1-342); details: protein: recombinant; tags: N-terminal GST; dsDNA, one strand shown
# T4 sequence: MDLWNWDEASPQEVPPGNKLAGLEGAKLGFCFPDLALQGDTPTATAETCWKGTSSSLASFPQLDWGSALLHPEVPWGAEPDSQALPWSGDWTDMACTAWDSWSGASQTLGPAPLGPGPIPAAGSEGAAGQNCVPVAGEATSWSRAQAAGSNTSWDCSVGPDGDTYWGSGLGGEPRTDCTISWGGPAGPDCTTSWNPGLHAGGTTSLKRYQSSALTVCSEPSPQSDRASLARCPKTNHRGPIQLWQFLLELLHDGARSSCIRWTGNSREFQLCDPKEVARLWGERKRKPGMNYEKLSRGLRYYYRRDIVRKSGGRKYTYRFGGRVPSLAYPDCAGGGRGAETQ
# Summary of the method: as §1
# ELF3 = target: T5, ELF3 (Homo sapiens, UniProt P78545 1-371); details: protein: recombinant; tags: N-terminal GST; dsDNA, one strand shown
# T5 sequence: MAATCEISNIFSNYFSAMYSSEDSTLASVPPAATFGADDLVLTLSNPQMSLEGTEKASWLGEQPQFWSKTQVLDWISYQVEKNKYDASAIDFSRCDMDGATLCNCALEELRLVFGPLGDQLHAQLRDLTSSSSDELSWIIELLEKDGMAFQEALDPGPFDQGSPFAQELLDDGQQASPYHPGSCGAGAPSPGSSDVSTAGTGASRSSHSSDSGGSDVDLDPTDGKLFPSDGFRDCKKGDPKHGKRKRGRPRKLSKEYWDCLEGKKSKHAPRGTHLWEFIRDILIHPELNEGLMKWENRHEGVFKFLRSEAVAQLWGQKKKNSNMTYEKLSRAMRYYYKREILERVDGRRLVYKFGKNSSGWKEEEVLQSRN
# Summary of the method: as §1
# CRX = CRX (Homo sapiens, UniProt O43186 1-299); details: protein: recombinant; tags: N-terminal GST; dsDNA, one strand shown
# Chain of CRX (O43186 whole entry): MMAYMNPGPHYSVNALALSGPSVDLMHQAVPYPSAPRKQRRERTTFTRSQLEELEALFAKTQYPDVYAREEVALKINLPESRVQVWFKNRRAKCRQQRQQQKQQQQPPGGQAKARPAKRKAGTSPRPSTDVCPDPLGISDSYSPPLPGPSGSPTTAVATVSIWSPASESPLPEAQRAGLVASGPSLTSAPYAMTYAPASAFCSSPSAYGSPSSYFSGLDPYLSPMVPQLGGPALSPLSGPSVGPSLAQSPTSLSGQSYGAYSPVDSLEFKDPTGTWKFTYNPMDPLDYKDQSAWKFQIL
# Summary of the method: as §1
# ETV1 = ETV1 (Homo sapiens, UniProt P50549 1-477); details: protein: recombinant; tags: N-terminal GST; dsDNA, one strand shown
# Chain of ETV1 (P50549 whole entry): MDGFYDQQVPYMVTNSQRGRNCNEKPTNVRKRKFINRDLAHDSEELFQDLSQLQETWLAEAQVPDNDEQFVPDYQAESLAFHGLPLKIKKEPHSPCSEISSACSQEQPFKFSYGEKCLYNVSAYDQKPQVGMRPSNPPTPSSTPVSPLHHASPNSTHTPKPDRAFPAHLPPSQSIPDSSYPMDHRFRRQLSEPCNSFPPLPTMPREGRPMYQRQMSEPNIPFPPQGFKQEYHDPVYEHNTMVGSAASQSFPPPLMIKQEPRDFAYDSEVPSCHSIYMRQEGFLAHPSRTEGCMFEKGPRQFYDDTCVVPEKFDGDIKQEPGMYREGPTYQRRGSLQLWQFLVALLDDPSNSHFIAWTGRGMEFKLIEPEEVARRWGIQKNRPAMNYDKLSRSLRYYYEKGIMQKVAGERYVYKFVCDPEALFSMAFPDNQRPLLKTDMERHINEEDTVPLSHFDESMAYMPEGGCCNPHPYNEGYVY
# Summary of the method: as §1
# ERF = target: T6, ERF (Homo sapiens, UniProt P50548 1-548); details: protein: recombinant; tags: N-terminal GST; dsDNA, one strand shown
# T6 sequence: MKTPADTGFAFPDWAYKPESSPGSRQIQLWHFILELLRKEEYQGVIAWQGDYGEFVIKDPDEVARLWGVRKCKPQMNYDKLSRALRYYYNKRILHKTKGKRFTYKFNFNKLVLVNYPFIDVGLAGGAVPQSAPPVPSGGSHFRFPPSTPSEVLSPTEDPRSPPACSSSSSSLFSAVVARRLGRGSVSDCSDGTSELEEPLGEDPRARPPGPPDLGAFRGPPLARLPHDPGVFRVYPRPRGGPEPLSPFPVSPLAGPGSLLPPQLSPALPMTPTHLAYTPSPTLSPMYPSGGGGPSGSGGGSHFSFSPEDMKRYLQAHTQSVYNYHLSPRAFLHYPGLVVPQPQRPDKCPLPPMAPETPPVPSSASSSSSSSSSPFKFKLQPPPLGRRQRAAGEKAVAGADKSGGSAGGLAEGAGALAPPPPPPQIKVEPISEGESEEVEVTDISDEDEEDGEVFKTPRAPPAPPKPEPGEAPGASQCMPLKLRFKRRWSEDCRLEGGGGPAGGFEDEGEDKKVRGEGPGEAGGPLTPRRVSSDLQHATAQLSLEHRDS
# Summary of the method: as §1
# ETV3L = target: T7, ETV3L (Homo sapiens, UniProt Q6ZN32 1-361); details: protein: recombinant; tags: N-terminal GST; dsDNA, one strand shown
# T7 sequence: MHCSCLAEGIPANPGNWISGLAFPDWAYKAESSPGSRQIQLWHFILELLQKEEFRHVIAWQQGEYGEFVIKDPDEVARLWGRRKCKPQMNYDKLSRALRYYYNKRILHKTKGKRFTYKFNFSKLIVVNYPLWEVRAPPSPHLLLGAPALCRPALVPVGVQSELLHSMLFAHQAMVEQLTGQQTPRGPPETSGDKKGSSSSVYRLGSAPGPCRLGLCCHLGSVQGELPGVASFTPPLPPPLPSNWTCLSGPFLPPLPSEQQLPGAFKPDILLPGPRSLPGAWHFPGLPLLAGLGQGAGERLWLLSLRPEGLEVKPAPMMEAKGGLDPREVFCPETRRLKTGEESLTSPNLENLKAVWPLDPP
# Summary of the method: as §1
# ETS2 = target: T8, ETS2 (Homo sapiens, UniProt P15036 1-469); details: protein: recombinant; tags: N-terminal GST; dsDNA, one strand shown
# T8 sequence: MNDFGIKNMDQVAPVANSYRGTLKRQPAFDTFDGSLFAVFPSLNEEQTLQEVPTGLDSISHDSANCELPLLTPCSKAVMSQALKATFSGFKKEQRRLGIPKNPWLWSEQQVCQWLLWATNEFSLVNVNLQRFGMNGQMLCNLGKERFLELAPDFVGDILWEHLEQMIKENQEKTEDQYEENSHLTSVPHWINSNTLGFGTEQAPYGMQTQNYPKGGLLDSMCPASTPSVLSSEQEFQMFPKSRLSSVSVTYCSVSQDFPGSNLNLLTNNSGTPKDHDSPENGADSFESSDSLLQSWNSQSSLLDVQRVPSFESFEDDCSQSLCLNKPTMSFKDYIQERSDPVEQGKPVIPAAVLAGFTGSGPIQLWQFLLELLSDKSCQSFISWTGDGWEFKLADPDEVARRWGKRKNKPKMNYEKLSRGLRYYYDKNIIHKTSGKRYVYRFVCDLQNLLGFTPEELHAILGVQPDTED
# Summary of the method: as §1
# SPDEF = target: T9, SPDEF (Homo sapiens, UniProt O95238 1-335); details: protein: recombinant; tags: N-terminal GST; dsDNA, one strand shown
# T9 sequence: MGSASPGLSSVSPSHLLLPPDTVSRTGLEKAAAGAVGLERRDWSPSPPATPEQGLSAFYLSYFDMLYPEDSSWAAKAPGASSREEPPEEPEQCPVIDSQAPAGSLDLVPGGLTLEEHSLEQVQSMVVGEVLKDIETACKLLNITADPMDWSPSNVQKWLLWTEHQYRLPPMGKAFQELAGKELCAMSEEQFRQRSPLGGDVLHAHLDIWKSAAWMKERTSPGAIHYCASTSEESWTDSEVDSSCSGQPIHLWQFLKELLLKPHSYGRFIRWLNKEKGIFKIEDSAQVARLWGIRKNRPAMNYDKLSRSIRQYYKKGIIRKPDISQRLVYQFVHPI
# Summary of the method: as §1
# ETV7 = target: T10, ETV7 (Homo sapiens, UniProt Q9Y603 1-341); details: protein: recombinant; tags: N-terminal GST; dsDNA, one strand shown
# T10 sequence: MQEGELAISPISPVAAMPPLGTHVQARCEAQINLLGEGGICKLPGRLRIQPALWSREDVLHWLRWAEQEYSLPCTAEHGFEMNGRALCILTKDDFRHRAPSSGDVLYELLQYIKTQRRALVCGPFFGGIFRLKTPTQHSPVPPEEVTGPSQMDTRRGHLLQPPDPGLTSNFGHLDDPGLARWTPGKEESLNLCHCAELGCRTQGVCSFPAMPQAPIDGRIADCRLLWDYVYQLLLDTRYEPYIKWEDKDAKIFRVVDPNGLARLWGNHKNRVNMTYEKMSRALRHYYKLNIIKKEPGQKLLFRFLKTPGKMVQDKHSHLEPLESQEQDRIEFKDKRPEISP
# Summary of the method: as §1
# ELF5 = target: T11, ELF5 (Homo sapiens, UniProt Q9UKW6-2 1-255); details: protein: recombinant; tags: N-terminal GST; dsDNA, one strand shown
# T11 sequence: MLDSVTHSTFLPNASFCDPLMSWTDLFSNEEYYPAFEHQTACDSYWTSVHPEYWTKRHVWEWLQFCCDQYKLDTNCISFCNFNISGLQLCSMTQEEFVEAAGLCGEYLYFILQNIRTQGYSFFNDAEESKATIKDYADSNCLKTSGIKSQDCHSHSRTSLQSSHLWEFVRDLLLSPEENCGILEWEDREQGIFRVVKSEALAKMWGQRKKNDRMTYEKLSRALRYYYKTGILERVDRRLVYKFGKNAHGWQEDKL
# Summary of the method: as §1
# ETV3 = target: T12, ETV3 (Homo sapiens, UniProt P41162-2 1-143); details: protein: recombinant; tags: N-terminal GST; dsDNA, one strand shown
# T12 sequence: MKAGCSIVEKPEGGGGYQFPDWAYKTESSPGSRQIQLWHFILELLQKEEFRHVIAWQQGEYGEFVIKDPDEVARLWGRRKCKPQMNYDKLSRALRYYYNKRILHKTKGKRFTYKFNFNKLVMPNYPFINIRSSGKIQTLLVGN
# Summary of the method: as §1
# ETV6 = ETV6 (Homo sapiens, UniProt P41212 1-452); details: protein: recombinant; tags: N-terminal GST; dsDNA, one strand shown
# Chain of ETV6 (P41212 whole entry): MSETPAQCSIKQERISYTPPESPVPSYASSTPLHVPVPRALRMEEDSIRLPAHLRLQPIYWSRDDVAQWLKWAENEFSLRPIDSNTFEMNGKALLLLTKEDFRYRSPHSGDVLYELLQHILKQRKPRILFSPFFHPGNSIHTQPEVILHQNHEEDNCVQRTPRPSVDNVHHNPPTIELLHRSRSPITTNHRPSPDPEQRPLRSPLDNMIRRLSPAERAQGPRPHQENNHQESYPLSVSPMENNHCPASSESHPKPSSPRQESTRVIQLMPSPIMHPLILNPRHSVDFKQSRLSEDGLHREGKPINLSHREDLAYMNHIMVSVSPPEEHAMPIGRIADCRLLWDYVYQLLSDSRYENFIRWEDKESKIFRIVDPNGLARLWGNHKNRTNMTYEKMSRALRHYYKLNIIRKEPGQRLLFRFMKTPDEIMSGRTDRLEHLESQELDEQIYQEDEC
# Summary of the method: as §1
sequence,measurement,setting,value
TCTACG,binding signal,FEV,"1.52 fold enrichment (6-mer frequency, TF over GST control)"
same,binding signal,ETV5,"1.3 fold enrichment (6-mer frequency, TF over GST control)"
same,binding signal,HSF1,"1.49 fold enrichment (6-mer frequency, TF over GST control)"
same,binding signal,SPIC,"1.3 fold enrichment (6-mer frequency, TF over GST control)"
same,binding signal,ELF4,"1.37 fold enrichment (6-mer frequency, TF over GST control)"
same,binding signal,ELK4,"1.36 fold enrichment (6-mer frequency, TF over GST control)"
same,binding signal,ETV2,"1.38 fold enrichment (6-mer frequency, TF over GST control)"
same,binding signal,ELF3,"1.5 fold enrichment (6-mer frequency, TF over GST control)"
same,binding signal,CRX,"1.44 fold enrichment (6-mer frequency, TF over GST control)"
same,binding signal,ETV1,"1.44 fold enrichment (6-mer frequency, TF over GST control)"
same,binding signal,ERF,"1.46 fold enrichment (6-mer frequency, TF over GST control)"
same,binding signal,ETV3L,"1.4 fold enrichment (6-mer frequency, TF over GST control)"
same,binding signal,ETS2,"1.41 fold enrichment (6-mer frequency, TF over GST control)"
same,binding signal,SPDEF,"1.33 fold enrichment (6-mer frequency, TF over GST control)"
same,binding signal,ETV7,"1.36 fold enrichment (6-mer frequency, TF over GST control)"
same,binding signal,ELF5,"1.35 fold enrichment (6-mer frequency, TF over GST control)"
same,binding signal,ETV3,"1.32 fold enrichment (6-mer frequency, TF over GST control)"
same,binding signal,ETV6,"1.2 fold enrichment (6-mer frequency, TF over GST control)"
